Potency and affinity values are given separately. Calls of active or inactive are those of the source. Entries that show only a call come without a potency. The rule behind the calls is not given here.

The assay is described as follows: host cell cytotoxicity of antiviral hits, dose response, cytotoxicity control for West Nile virus antiviral project, secondary assay (AID 1650). The following applies: Mammalian host cell viability, cytotoxicity counter-screen; series mostly up to 10 µM. On the technique in general: The purpose of a counterscreen is to sort out artefacts and off-target activity.
`Cc1ccc2[nH]c(=O)c(CN(CCCN3CCOCC3)C(=O)Nc3ccc(Cl)cc3)cc2c1`: the outcome was inactive.
As for `COc1cc(NC(=O)c2cc([N+](=O)[O-])ccc2Br)ccc1NC(=O)c1ccco1`, the molecule was called inactive.
In the case of `Cc1ccc(Sc2nnc(Cc3ccccc3)c3ccccc23)cc1`, the result was inactive.
As for `COc1cc2c(OC(C)=O)c3c(c(-c4ccc5c(c4)OCO5)c2cc1OC)C(=O)OC3`, the entry is “inactive”; as for `O=C(NCCC1=CCCCC1)c1coc(=O)c(Br)c1`, “inactive”; as for `O=C1Nc2cc(C(=O)NCCCN3CCOCC3)ccc2S/C1=C/c1cccc(Cl)c1`, “inactive”.
As for `CC1CCCN(CCCNC(=O)c2cc3c(s2)-c2ccccc2OC3)C1` (configuration not stated), the entry is “inactive”.
As for `CN1CCN(NC(=O)c2cc(-c3ccc(Cl)s3)nc3ccccc23)CC1`, the call was inactive.
Next, `CCc1cc(-c2[nH]ncc2-c2ccc(OC)cc2)c(O)cc1O`: “inactive”; `Cc1cc(C)cc(OC(=O)CS(=O)c2ccc(C(F)(F)F)cc2[N+](=O)[O-])c1` (configuration not stated): “inactive”.
For `Cc1cccc(N(CC(=O)NCc2ccco2)C(=O)CCC(=O)Nc2ccccn2)c1C`, the result was inactive.
`COc1ccc(S(=O)(=O)NC2CCCC2)c(Cl)c1Cl`: the molecule was called inactive.
Take `N#CC(C(=O)NC1CCCCC1)c1nc2ccccc2nc1N1CCN(c2ccc(F)cc2)CC1` (configuration not stated): the call was inactive.
As for `O=c1c(-c2ccccc2)c1-c1ccccc1`, the entry is “inactive”.
For `COc1cc2nc(N3CCN(C(=O)C4COc5ccccc5O4)CC3)nc(N)c2cc1OC` (configuration not stated), the call was inactive.
Next, `O=[N+]([O-])c1ccc(Cl)c(/C=N/n2c(C3CCCCC3)n[nH]c2=S)c1`: “inactive”; `Cc1c(Cc2ccccc2)c(NCCN(C)C)n2c(nc3ccccc32)c1C#N`: “inactive”.

(Values after PubChem BioAssay AID1650 (Southern Research Specialized Biocontainment Screening …, 2009).)
